Results filed as inconclusive are left out. A call without a number means that no potency is given here. The source made the active and inactive calls. Unless noted, calls follow the shape of the full dose curve.
Tested on: not listed separately
Assay: qHTS for Inhibitors of the Functional Ribonucleoprotein Complex (vRNP) of Lymphocytic Choriomeningitis Arenaviruses (LCMV): Viability assay - alamar blue signal for LCMV Primary Screen (AID 1347085; calls by dose curve; tested in HEK293 reporter line; also: nearly all actives have a fitted effect of over 80% in size)
Conditions: alamar blue viability counter-screen, LCMV vRNP screen cells; series mostly up to 57.5 µM
Potency is read from the fitted curve at half-maximal effect.

Structure (SMILES) | activity change, negative = lower viability | Potency
O=C(O)CCC/C=C\C/C=C\C=C\[C@@H](O)C/C=C\CCCCCO | 9.51% [at 0.757 µM] (inactive) | 
COc1c2c(cc(O)c1C(C)=O)OC(C)(C)C=C2 |  | inactive
C[C@]12C=CC(=O)C=C1CC[C@@H]1[C@@H]2[C@@H](O)C[C@@]2(C)[C@@H]1CC[C@]2(O)C(=O)CO |  | inactive
O=c1ccn([C@H]2C[C@H](O)[C@@H](CO)O2)c(=O)[nH]1 |  | inactive
C/C=C1\CN2[C@H]3C[C@@]45c6ccccc6N(C)[C@H]4[C@@H]2CC1C3[C@H]5O (stereo not given in full) |  | inactive
CC[C@H](C)C(=O)N[C@H]1CCCN1C(=O)/C=C/c1ccccc1 |  | inactive
CC(C)C1C(=O)O[C@@H]2CCN3CC=C(COC(=O)[C@](C)(O)[C@]1(C)O)[C@H]23 (stereo not given in full) |  | inactive
COc1ccc([C@H]2c3cc(OC)c(OC)cc3C[C@@H](C)[C@@H]2C)cc1OC |  | inactive
CC(=O)O[C@H]1C[C@@H]2CC[C@H]3[C@H]4C[C@H]([N+]5(C)CCCCC5)[C@@H](OC(C)=O)[C@@]4(C)CC[C@@H]3[C@@]2(C)C[C@H]1N1CCCCC1 |  | inactive
OC[C@H]1O[C@@H](Oc2ccc(O)cc2)[C@H](O)[C@@H](O)[C@H]1O |  | inactive
C=Cc1cc(OC)c2c(c1)c(=O)oc1c2cc(OC)c2c(O)ccc(C3OC(C)C(O)C(C)(O)C3O)c21 (stereo not given) |  | inactive
CCc1ccc(O)c(OC)c1 |  | inactive
COc1cc2c(=O)c(-c3ccc(O)cc3)coc2cc1OC1OC(CO)C(O)C(O)C1O (stereo not given) |  | inactive
CCC/C=C/C/C=C/C=C/C=N/NN=O |  | inactive
CC(C)=CCC[C@](C)(O)C1CC[C@]2(C)C1[C@H](O)CC1[C@@]3(C)CC[C@H](O[C@@H]4O[C@H](CO)[C@@H](O)[C@H](O)[C@H]4O[C@@H]4O[C@H](CO)[C@@H](O)[C@H](O)[C@H]4O)C(C)(C)C3CC[C@]12C (stereo not given in full) |  | inactive
CCC(=O)OCCC(C)CCC=C(C)C (stereo not given) |  | inactive
Nc1nc(=O)n([C@H]2CSC(CO)O2)cc1F (stereo not given in full) |  | inactive
COc1c2c(nc3occc13)C(CC=C(C)C)(OC)C(OC(C)=O)CC2 (stereo not given) |  | inactive
CCn1c(-c2nonc2N)nc2cncc(CNC3CCNCC3)c21 |  | 24.3 µM (active)
CC1(C)CC(=O)CC(C)(C)N1 |  | inactive

Structure (SMILES) | activity change, negative = lower viability | Potency
C[C@H]([C@@H](N)C(=O)N[C@@H](C(=O)O)[C@@H]1O[C@H](n2ccc(=O)[nH]c2=O)[C@@H](O)[C@H]1O)[C@@H](O)c1ccc(O)cn1 |  | inactive
O=c1[nH]cnc2c1ncn2C1OCC(O)C(O)C1O (stereo not given) |  | inactive
C[C@H]1CC[C@@H]2[C@@H](C)[C@H]3C(C[C@H]4C5CC[C@H]6C[C@@H](O)CC[C@]6(C)C5CC[C@]34C)N2C1 (stereo not given in full) |  | inactive
COC(=O)[C@@]1(C)CC[C@]2(C)CC[C@@]3(C)C(=CC(=O)C4[C@@]5(C)CC[C@H](O)C(C)(C)[C@@H]5CC[C@]43C)[C@H]2C1 (stereo not given in full) |  | inactive
C=CC(=O)Nc1cccc(Nc2nc(NC3CCC(N(C)C)CC3)nc3c2ncn3C(C)C)c1 (stereo not given) |  | 0.544 µM (active)
COc1ccc(C2CC(=O)c3c(O)cc(O)cc3O2)c(CC=C(C)C)c1OC (stereo not given) |  | inactive
CC(C)CC[C@@H](O)[C@](C)(O)C1CC[C@@]2(O)C3=CC(=O)[C@@H]4C[C@@H](O)[C@@H](O)C[C@]4(C)C3CC[C@]12C (stereo not given in full) |  | inactive
O=c1ccc2ccc(O[C@@H]3O[C@H](CO[C@@H]4OC[C@](O)(CO)[C@H]4O)[C@@H](O)[C@H](O)[C@H]3O)cc2o1 |  | inactive
CC1(C)C[C@H]2C3=CCC4[C@@]5(C)CC[C@H](O)[C@](C)(CO)C5CC[C@@]4(C)[C@]3(C)C[C@@H](O)[C@@]2(CO)[C@@H](O)[C@@H]1O (stereo not given in full) |  | inactive
O=CN(O)CCCP(=O)(O)O |  | inactive
CC1CC2CCCC(O)=C2C(=O)O1 (stereo not given) |  | inactive
C/C=C(\C)C(=O)O[C@H]1CC(C)=C2C(=O)C=C(C)C2[C@@H]2OC(=O)[C@@](C)(OC(=O)C=C(C)C)C21 (stereo not given in full) |  | inactive
ON=Cc1ccnc2ccccc12 |  | inactive
CSC(=S)NCc1c[nH]c2ccccc12 |  | inactive
O=C(Oc1ccccc1)c1ccccc1C(=O)Oc1ccccc1 |  | inactive
c1ccc2cnccc2c1 |  | inactive
COc1ccc2c(=O)c(-c3ccc(OC)c(OC)c3)coc2c1 |  | inactive
CC1(C)OC(=O)C=C[C@]2(C)[C@H]3CC[C@@]4(C)[C@H](c5ccoc5)OC(=O)[C@H]5O[C@]54[C@]3(C)C(=O)C[C@@H]12 |  | inactive
COc1cc2c(c3oc(-c4ccccc4)cc(=O)c13)C=CC(C)(C)O2 |  | inactive
COc1cc(O)c2c(=O)c3c(O[C@H]4O[C@@H](CO)[C@H](O)[C@@H](O)[C@@H]4O)ccc(O)c3oc2c1 |  | inactive

Molecular target: Nucleoprotein (Lymphocytic choriomeningitis virus (strain Armstrong)) (UniProt P09992)
Sequence (P09992 whole entry, looked up): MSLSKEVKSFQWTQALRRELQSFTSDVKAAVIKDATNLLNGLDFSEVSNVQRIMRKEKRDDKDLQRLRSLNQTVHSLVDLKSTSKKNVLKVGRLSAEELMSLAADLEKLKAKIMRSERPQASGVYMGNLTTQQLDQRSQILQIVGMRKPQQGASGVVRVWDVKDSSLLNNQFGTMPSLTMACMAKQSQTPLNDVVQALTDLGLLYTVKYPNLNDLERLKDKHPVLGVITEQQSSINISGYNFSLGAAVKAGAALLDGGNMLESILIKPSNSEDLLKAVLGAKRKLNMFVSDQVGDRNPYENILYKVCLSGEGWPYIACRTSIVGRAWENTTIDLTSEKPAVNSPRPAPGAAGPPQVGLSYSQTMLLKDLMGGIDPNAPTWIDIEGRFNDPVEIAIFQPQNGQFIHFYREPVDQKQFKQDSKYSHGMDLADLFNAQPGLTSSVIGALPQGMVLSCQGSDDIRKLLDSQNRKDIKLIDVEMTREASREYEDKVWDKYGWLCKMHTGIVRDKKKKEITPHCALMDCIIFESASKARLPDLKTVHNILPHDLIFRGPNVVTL
Assay: qHTS for Inhibitors of the Functional Ribonucleoprotein Complex (vRNP) of Lymphocytic Choriomeningitis Arenaviruses (LCMV): LCMV Primary Screen - GLuc reporter signal (AID 1347086); also: nearly all actives have a fitted effect of over 70% in size
Conditions: LCMV minigenome vRNP cell assay, Gaussia luciferase reporter; series mostly up to 57.5 µM

Structure (SMILES) | activity change, negative = inhibition | Potency
O=C(O)CCC/C=C\C/C=C\C=C\[C@@H](O)C/C=C\CCCCCO | 12.9% [at 0.757 µM] (inactive) | 
COc1c2c(cc(O)c1C(C)=O)OC(C)(C)C=C2 |  | inactive
C[C@]12C=CC(=O)C=C1CC[C@@H]1[C@@H]2[C@@H](O)C[C@@]2(C)[C@@H]1CC[C@]2(O)C(=O)CO |  | inactive
O=c1ccn([C@H]2C[C@H](O)[C@@H](CO)O2)c(=O)[nH]1 |  | inactive
C/C=C1\CN2[C@H]3C[C@@]45c6ccccc6N(C)[C@H]4[C@@H]2CC1C3[C@H]5O (stereo not given in full) |  | inactive
CC[C@H](C)C(=O)N[C@H]1CCCN1C(=O)/C=C/c1ccccc1 |  | inactive
CC(C)C1C(=O)O[C@@H]2CCN3CC=C(COC(=O)[C@](C)(O)[C@]1(C)O)[C@H]23 (stereo not given in full) |  | inactive
COc1ccc([C@H]2c3cc(OC)c(OC)cc3C[C@@H](C)[C@@H]2C)cc1OC |  | inactive
CC(=O)O[C@H]1C[C@@H]2CC[C@H]3[C@H]4C[C@H]([N+]5(C)CCCCC5)[C@@H](OC(C)=O)[C@@]4(C)CC[C@@H]3[C@@]2(C)C[C@H]1N1CCCCC1 |  | inactive
OC[C@H]1O[C@@H](Oc2ccc(O)cc2)[C@H](O)[C@@H](O)[C@H]1O |  | inactive
C=Cc1cc(OC)c2c(c1)c(=O)oc1c2cc(OC)c2c(O)ccc(C3OC(C)C(O)C(C)(O)C3O)c21 (stereo not given) |  | inactive
CCc1ccc(O)c(OC)c1 |  | inactive
COc1cc2c(=O)c(-c3ccc(O)cc3)coc2cc1OC1OC(CO)C(O)C(O)C1O (stereo not given) |  | inactive
CCC/C=C/C/C=C/C=C/C=N/NN=O |  | inactive
CC(C)=CCC[C@](C)(O)C1CC[C@]2(C)C1[C@H](O)CC1[C@@]3(C)CC[C@H](O[C@@H]4O[C@H](CO)[C@@H](O)[C@H](O)[C@H]4O[C@@H]4O[C@H](CO)[C@@H](O)[C@H](O)[C@H]4O)C(C)(C)C3CC[C@]12C (stereo not given in full) |  | inactive
CCC(=O)OCCC(C)CCC=C(C)C (stereo not given) |  | inactive
Nc1nc(=O)n([C@H]2CSC(CO)O2)cc1F (stereo not given in full) |  | inactive
COc1c2c(nc3occc13)C(CC=C(C)C)(OC)C(OC(C)=O)CC2 (stereo not given) |  | inactive
CCn1c(-c2nonc2N)nc2cncc(CNC3CCNCC3)c21 |  | 38.5 µM (active)
CC1(C)CC(=O)CC(C)(C)N1 |  | inactive

Structure (SMILES) | activity change, negative = inhibition | Potency
C[C@H]([C@@H](N)C(=O)N[C@@H](C(=O)O)[C@@H]1O[C@H](n2ccc(=O)[nH]c2=O)[C@@H](O)[C@H]1O)[C@@H](O)c1ccc(O)cn1 |  | inactive
O=c1[nH]cnc2c1ncn2C1OCC(O)C(O)C1O (stereo not given) |  | inactive
C[C@H]1CC[C@@H]2[C@@H](C)[C@H]3C(C[C@H]4C5CC[C@H]6C[C@@H](O)CC[C@]6(C)C5CC[C@]34C)N2C1 (stereo not given in full) |  | inactive
COC(=O)[C@@]1(C)CC[C@]2(C)CC[C@@]3(C)C(=CC(=O)C4[C@@]5(C)CC[C@H](O)C(C)(C)[C@@H]5CC[C@]43C)[C@H]2C1 (stereo not given in full) |  | inactive
C=CC(=O)Nc1cccc(Nc2nc(NC3CCC(N(C)C)CC3)nc3c2ncn3C(C)C)c1 (stereo not given) |  | 0.863 µM (active)
COc1ccc(C2CC(=O)c3c(O)cc(O)cc3O2)c(CC=C(C)C)c1OC (stereo not given) |  | inactive
CC(C)CC[C@@H](O)[C@](C)(O)C1CC[C@@]2(O)C3=CC(=O)[C@@H]4C[C@@H](O)[C@@H](O)C[C@]4(C)C3CC[C@]12C (stereo not given in full) |  | inactive
O=c1ccc2ccc(O[C@@H]3O[C@H](CO[C@@H]4OC[C@](O)(CO)[C@H]4O)[C@@H](O)[C@H](O)[C@H]3O)cc2o1 |  | inactive
CC1(C)C[C@H]2C3=CCC4[C@@]5(C)CC[C@H](O)[C@](C)(CO)C5CC[C@@]4(C)[C@]3(C)C[C@@H](O)[C@@]2(CO)[C@@H](O)[C@@H]1O (stereo not given in full) |  | inactive
O=CN(O)CCCP(=O)(O)O |  | inactive
CC1CC2CCCC(O)=C2C(=O)O1 (stereo not given) |  | inactive
C/C=C(\C)C(=O)O[C@H]1CC(C)=C2C(=O)C=C(C)C2[C@@H]2OC(=O)[C@@](C)(OC(=O)C=C(C)C)C21 (stereo not given in full) |  | inactive
ON=Cc1ccnc2ccccc12 |  | inactive
CSC(=S)NCc1c[nH]c2ccccc12 |  | inactive
O=C(Oc1ccccc1)c1ccccc1C(=O)Oc1ccccc1 |  | inactive
c1ccc2cnccc2c1 |  | inactive
COc1ccc2c(=O)c(-c3ccc(OC)c(OC)c3)coc2c1 |  | inactive
CC1(C)OC(=O)C=C[C@]2(C)[C@H]3CC[C@@]4(C)[C@H](c5ccoc5)OC(=O)[C@H]5O[C@]54[C@]3(C)C(=O)C[C@@H]12 |  | inactive
COc1cc2c(c3oc(-c4ccccc4)cc(=O)c13)C=CC(C)(C)O2 |  | inactive
COc1cc(O)c2c(=O)c3c(O[C@H]4O[C@@H](CO)[C@H](O)[C@@H](O)[C@@H]4O)ccc(O)c3oc2c1 |  | inactive
